Compound in this experiment: Nc1ncnc2c1ncn2[C@@H]1O[C@H](COP(=O)(O)OP(=O)(O)OP(=O)(O)O)[C@@H](O)[C@H]1O [adenosine 5'-triphosphate]
As to the kind of experiment: log2 fold change of tryptic peptide abundance, ligand vs vehicle (limited proteolysis) (log2 ratio); higher = more trypsin-susceptible (destabilized). The settings on record: ligand concentration: 5 mM; sample: E. coli desalted lysate; replicate design: treated before aliquoting. The method, then:
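HT-PELSA: desalted E. coli K-12 BW25113 lysate (with 12 mM MgCl2) incubated with 5 mM ATP (pH 7) or water for 30 min at 25 C, then a 4 min trypsin pulse at 22 C. Peptides were quantified by DIA-MS (4 replicates). Value is the peptide log2 fold change (treated/control); negative = stabilized. Scale: negative = ligand-stabilized region.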
As to “UniProt P37685 (peptide sequence: MMLEHYQQTK, peptide start residue: 489)”, the log2 fold change is -0.646.
As for “UniProt P16691 (peptide sequence: VGFNANLRDPNMR, peptide start residue: 36)”, the figure is -0.259.
As for “UniProt P32144 (peptide sequence: NILLVADHTK, peptide start residue: 206)”, the log2 fold change was -0.398.
With “UniProt P46837 (peptide sequence: AEDEAINVFAR, peptide start residue: 303)”, the log2 fold change came out at 0.79.
Consider “UniProt P21893 (peptide sequence: DCNFPSK, peptide start residue: 181)”, for which the log2 fold change is -0.813.
As for “UniProt P21345 (peptide sequence: EVLGKFDKTADQ, peptide start residue: 426)”, the figure is -1.41; as for “UniProt P31470 (peptide sequence: EGEGVTITNLR, peptide start residue: 74)”, -0.324.
Consider “UniProt P30844 (peptide sequence: NLVENAHR, peptide start residue: 260)”, for which the log2 fold change is -1.02.
Take “UniProt P0AEK2 (peptide sequence: ALSDDQRAGILAQVPAGR, peptide start residue: 191)”: the log2 fold change stood at 0.83.
As to “UniProt P77258 (peptide sequence: DENGQAIR, peptide start residue: 136)”, the log2 fold change is -0.737.
The value for “UniProt P10346 (peptide sequence: IAEDGNPQVLIKNPPSQR, peptide start residue: 214)” was 0.654.
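Further: lysate desalted by size exclusion to strip endogenous ATP, peptide intensities built from DIA-NN precursor signals, and peptides missing any value discarded before comparison.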
